According to PubChem BioAssay:
Values without a mark were called inactive. A call without a number means that no potency is given here. For some of these results: Potency and affinity values are given separately. Active and inactive are the calls of the source. Unless noted, the rule behind the calls is not given here.

Key:
[1] = antimalarial activity against Dd2 strain (AID 2302;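 active = growth inhibition above 50% at the single 2 µM test dose, taken to imply half-maximal potency below 2 µM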); conditions: P. falciparum Dd2 in RBCs, LDH growth readout, 72 h; at 2 µM; hits give high values
[2] = human hepatoma cell viability loss – ATP luminescence, cytotoxicity control for P. falciparum antimalarial project, primary screen (AID 2303;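 active = inhibition above 50%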); conditions: HepG2 viability, 24-48 h, at 10 µM, hits give high values
[3] = biological target: L-lactate dehydrogenase (Plasmodium falciparum (isolate CDC / Honduras)) (UniProt Q27743); assay: PfLDH activity inhibition – cell lysate, 3D7 strain, counter-screen for P. falciparum growth inhibition project (AID 2304); conditions: P. falciparum 3D7 crude extract, LDH APAD/NBT absorbance; at 2 µM; hits give high values
Sequence of L-lactate dehydrogenase (Plasmodium falciparum (isolate CDC / Honduras)) (Q27743 whole entry, looked up): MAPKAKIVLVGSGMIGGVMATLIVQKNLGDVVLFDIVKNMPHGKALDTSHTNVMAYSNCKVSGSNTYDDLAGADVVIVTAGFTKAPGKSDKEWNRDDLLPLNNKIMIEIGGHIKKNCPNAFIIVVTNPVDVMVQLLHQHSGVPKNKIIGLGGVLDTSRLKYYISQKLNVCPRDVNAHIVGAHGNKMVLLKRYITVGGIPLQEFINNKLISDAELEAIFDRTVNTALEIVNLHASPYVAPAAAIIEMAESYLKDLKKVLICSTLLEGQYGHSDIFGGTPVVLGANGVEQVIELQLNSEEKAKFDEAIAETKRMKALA

[4] = inhibition of 3D7 malaria parasite growth – strain 3D7 (AID 2306); conditions: P. falciparum 3D7 erythrocytic growth, LDH absorbance, 72 h; at 2 µM; hits give high values
[5] = biological target: Calcium-dependent protein kinase 1 (Plasmodium falciparum (isolate 3D7)) (UniProt P62344); assay: PfCDPK1 kinase inhibitors, biochemical, TCAMS library (AID 1159585; cut-off not given, nearly all actives have IC50 up to about 0.98 µM;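 note: inhibitors leave more ATP so luminescence rises with inhibition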); conditions: recombinant PfCDPK1, Kinase-Glo ATP depletion luminescence
Sequence of Calcium-dependent protein kinase 1 (Plasmodium falciparum (isolate 3D7)) (P62344 whole entry, looked up): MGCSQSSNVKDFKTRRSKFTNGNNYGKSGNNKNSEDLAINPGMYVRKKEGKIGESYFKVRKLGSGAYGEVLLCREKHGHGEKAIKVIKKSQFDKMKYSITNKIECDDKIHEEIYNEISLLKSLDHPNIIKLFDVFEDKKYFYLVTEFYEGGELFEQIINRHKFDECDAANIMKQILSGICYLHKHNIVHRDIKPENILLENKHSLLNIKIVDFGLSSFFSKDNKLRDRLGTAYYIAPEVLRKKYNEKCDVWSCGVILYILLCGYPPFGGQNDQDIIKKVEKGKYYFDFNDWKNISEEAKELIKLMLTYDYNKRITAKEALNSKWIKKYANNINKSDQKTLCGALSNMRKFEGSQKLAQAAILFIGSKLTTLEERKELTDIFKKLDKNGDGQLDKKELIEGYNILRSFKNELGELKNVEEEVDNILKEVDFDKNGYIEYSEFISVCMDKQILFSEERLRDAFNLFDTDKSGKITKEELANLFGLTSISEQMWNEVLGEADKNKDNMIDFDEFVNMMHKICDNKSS

[6] = biological target: Plasmodium falciparum protein kinase 6 (PK6, PF3D7_1337100) (UniProt Q8IDW1); assay: PfPK6 kinase inhibitors, biochemical, TCAMS library (AID 1159586); conditions: recombinant PfPK6, Kinase-Glo ATP depletion luminescence
Sequence of Plasmodium falciparum protein kinase 6 (PK6, PF3D7_1337100) (Q8IDW1 1-305): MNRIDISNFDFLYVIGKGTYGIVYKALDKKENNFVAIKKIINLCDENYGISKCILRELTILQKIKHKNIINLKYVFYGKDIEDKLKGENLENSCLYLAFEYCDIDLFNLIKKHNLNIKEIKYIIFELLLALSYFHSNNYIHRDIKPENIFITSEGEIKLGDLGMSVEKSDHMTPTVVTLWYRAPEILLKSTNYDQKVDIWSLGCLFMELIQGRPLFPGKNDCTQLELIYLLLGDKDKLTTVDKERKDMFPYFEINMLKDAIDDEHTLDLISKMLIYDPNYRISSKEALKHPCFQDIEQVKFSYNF

[7] = biological target: Protein kinase 7 (PK7), Plasmodium falciparum 3D7 (PF3D7_0213400) (UniProt Q7YTF7); assay: inhibition of Plasmodium PK7 catalytic activity – biochemical, TCAMS antimalarial set, Kinase-Glo luminescence (AID 1159587); conditions: recombinant PfPK7, Kinase-Glo ATP depletion luminescence
Sequence of Protein kinase 7 (PK7), Plasmodium falciparum 3D7 (PF3D7_0213400) (Q7YTF7 1-343): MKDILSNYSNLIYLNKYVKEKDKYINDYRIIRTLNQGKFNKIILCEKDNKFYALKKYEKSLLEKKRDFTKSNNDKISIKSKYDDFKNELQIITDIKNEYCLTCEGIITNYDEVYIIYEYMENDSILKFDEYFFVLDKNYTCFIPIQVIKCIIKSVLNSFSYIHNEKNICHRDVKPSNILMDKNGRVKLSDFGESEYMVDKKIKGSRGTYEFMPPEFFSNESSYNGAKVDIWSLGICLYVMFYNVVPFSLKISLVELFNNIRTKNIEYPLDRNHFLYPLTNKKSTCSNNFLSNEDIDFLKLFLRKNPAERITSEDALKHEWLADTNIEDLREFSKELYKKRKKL

[8] = biological target: Calcium-dependent protein kinase 4 (Plasmodium falciparum (isolate 3D7)) (UniProt Q8IBS5); assay: PfCDPK4 kinase inhibitors, biochemical, TCAMS library (AID 1159588; cut-off not given, nearly all actives have IC50 up to about 0.91 µM); conditions: recombinant PfCDPK4, Kinase-Glo ATP depletion luminescence
Sequence of Calcium-dependent protein kinase 4 (Plasmodium falciparum (isolate 3D7)) (Q8IBS5 whole entry, looked up): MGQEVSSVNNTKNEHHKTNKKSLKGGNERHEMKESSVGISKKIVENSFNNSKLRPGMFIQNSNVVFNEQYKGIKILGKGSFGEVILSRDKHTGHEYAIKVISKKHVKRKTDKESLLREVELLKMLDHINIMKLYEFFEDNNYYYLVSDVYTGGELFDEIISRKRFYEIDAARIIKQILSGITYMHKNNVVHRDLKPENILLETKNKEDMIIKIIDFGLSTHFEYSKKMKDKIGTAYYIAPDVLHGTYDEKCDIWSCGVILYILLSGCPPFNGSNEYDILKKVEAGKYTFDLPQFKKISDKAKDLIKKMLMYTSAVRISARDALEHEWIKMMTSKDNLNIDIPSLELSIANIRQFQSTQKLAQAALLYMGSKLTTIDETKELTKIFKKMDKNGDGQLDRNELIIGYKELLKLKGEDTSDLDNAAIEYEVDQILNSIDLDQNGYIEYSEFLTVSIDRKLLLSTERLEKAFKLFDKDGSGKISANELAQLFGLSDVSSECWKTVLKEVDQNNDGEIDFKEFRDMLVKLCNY

SMILES	growth inhibition [1]	inhibition [2]	inhibition [3] [%]	growth inhibition [4]	outcome [5]	outcome [6]	outcome [7]	outcome [8]
CC(C)CCN1CCC(Oc2cccc(NC(=O)c3ccc(C(F)(F)F)cc3)c2)CC1	6%	39%	-2	98% (active)	inactive	inactive	inactive	inactive
COc1ccc(OCCCCON2C(N)=NC(N)=NC2(C)C)cc1	95% (active)	54% (active)	4	92% (active)	inactive	inactive	inactive	inactive
COc1ccc2nccc([C@@H](O)CN3CCC(NS(=O)(=O)c4cc5c(cc4Cl)SCC(=O)N5)CC3)c2c1	0%	5%	0	88% (active)	inactive	inactive	inactive	inactive
CC(C)Oc1cc2c(cc1NS(=O)(=O)c1ccc(-c3ccc(Cl)cc3)cc1F)CCN(C)CC2	2%	29%	-1	88% (active)	inactive	inactive	inactive	inactive
CCCC(C)NC(=O)/C=C/c1ccccc1-c1cccc(OC)c1 (stereo not drawn)	59% (active)	0%	3	87% (active)	inactive	inactive	inactive	inactive
N#Cc1ccc(NC(=O)c2ccc(Cc3ccc4c(c3)CCN(C3CCC3)CC4)cn2)cc1	2%	66% (active)	-4	91% (active)	inactive	inactive	inactive	inactive
CCOC(=O)c1cc(C(=O)OC)c2ccccn12	2%	44%	-2	97% (active)	inactive	inactive	inactive	inactive
CCCS(=O)(=O)c1nc(S(=O)(=O)c2ccc(Cl)cc2)c(N2CCCCC2)s1	34%	3%	-3	87% (active)	inactive	inactive	inactive	inactive
O=[N+]([O-])c1ccc2ncnc(Nc3ccc(F)c(Cl)c3)c2c1	65% (active)	-1%	0	100% (active)	inactive	inactive	inactive	inactive
COc1ccc(CNC2CCN(C)CC2)cc1-c1ccc(S(=O)(=O)NCc2ccccc2)c(C)c1	98% (active)	81% (active)	3	100% (active)	inactive	inactive	inactive	inactive
CN(C)CCCN1CCN(C(=O)c2cccc(-c3noc(C(F)(F)F)n3)c2)CC1	60% (active)	-7%	-4	92% (active)	inactive	inactive	inactive	inactive
COc1ccc2nccc([C@@H](O)CN3CCC(NC(=O)c4ccc(Cl)c([N+](=O)[O-])c4)CC3)c2c1	43%	14%	-1	88% (active)	inactive	inactive	inactive	inactive
OC(CNc1ccnc(Nc2cccc(Cl)c2)n1)c1ccc(C(F)(F)F)cc1 (stereo not drawn)	61% (active)	13%	5	101% (active)	inactive	inactive	inactive	inactive
Cc1ccc(NC(=O)c2ccc(N3CCN(c4ccncc4)CC3)cc2)cc1F	79% (active)	47%	-1	100% (active)	inactive	inactive	inactive	inactive
CNS(=O)(=O)c1ccc(NC(=O)c2cc(-c3cccnc3)nc3ccc(Br)cc23)cc1	55% (active)	9%	5	101% (active)	inactive	inactive	inactive	inactive
Cc1nccc2c(NC(=O)N[C@@H]3CCN(c4ncc(C(F)(F)F)cc4Br)C3)cccc12	27%	21%	-4	96% (active)	inactive	inactive	inactive	inactive
CCC(C)c1cccc(C(C)CC)c1OCCCON1C(N)=NC(N)=NC1(C)C (stereo not drawn)	98% (active)	51% (active)	-4	91% (active)	inactive	inactive	inactive	inactive
CCN(CC)CC(O)c1cc(-c2ccc(C)cc2)nc2c(C)cc(C)cc12 (stereo not drawn)	99% (active)	3%	1	100% (active)	inactive	inactive	inactive	inactive
COc1ccc2ncc(F)c(CCN3[C@@H]4CC[C@H]3CC(NCc3ccc5c(c3)OCCO5)C4)c2n1 (stereo partly drawn)	35%	27%	-5	102% (active)	inactive	inactive	inactive	inactive
CC[C@H](C)CNC(=O)c1cccc(-c2cccc(CN3CCC(N4CCCC4)CC3)c2)n1	86% (active)	9%	1	101% (active)	inactive	inactive	inactive	inactive
COc1ccc(-c2nnc(Sc3ccc(C#N)c([N+](=O)[O-])c3)n2CC(C)C)cc1	78% (active)	3%	4	97% (active)	inactive	inactive	inactive	inactive

SMILES	growth inhibition [1]	inhibition [2]	inhibition [3] [%]	growth inhibition [4]	outcome [5]	outcome [6]	outcome [7]	outcome [8]
CCOc1ccc(C(=O)Nc2cc(Br)c3c(c2)CNCC3)cc1Cl	8%	13%	5	92% (active)	inactive	inactive	inactive	inactive
CC[C@H](C)CNC(=O)c1ccnc(-c2ccc(CNCCCc3ccccc3)cc2)c1	84% (active)	17%	-4	101% (active)	inactive	inactive	inactive	inactive
O=[N+]([O-])c1cc2c(cc1C=NNc1nc(Nc3ccccc3)nc(Nc3ccccc3)n1)OCO2	46%	-8%	-2	98% (active)	inactive	inactive	inactive	inactive
CCn1ccc2c(N3CCCC3=O)cc(C(=O)N[C@@H](Cc3ccccc3)[C@H](O)CNCc3cccc(OC)c3)cc21	92% (active)	4%	-5	94% (active)	inactive	inactive	inactive	inactive
COc1ccc(C(O)CNC(C)CCc2ccc(F)cc2)cc1C(F)(F)F (stereo not drawn)	98% (active)	92% (active)	3	99% (active)	inactive	inactive	inactive	inactive
O=C(/C=C/c1ccc(Cl)c(Cl)c1)NCCCCCN1CCC(NC(=O)Nc2ccc(OC(F)F)cc2)CC1	18%	33%	6	101% (active)	inactive	inactive	inactive	inactive
CC(CCCC(=O)Nc1ccc(CC(C)NCCc2cccc(Cl)c2)cc1)NCCc1cccc(Cl)c1 (stereo not drawn)	14%	98% (active)	-3	101% (active)	inactive	inactive	inactive	inactive
Cc1ccc(N2C(=O)C3C(C2=O)[C@]2(c4ccccc4)C(=O)[C@@]3(c3ccccc3)C(c3ccccc3)=C2c2ccccc2)cc1 (stereo partly drawn)	96% (active)	17%	-2	92% (active)	inactive	inactive	inactive	inactive
CN(C)Cc1ccc(O)c(-c2ccc(C(C)(C)C)cc2)n1	25%	-1%	-5	86% (active)	inactive	inactive	inactive	inactive
Cc1cc(N[C@@H](CC(C)C)C(=O)NCc2cccs2)nc(NCCc2ccccc2)n1	8%	1%	-2	94% (active)	inactive	inactive	inactive	inactive
CC(=O)Nc1ncc(C(=O)Nc2cccc(-c3cccc(-c4nc5ccc(C(F)(F)F)cc5[nH]4)c3)c2)s1	99% (active)	76% (active)	3	101% (active)	inactive	inactive	inactive	inactive
Fc1ccc(Nc2ccnc3cc(-c4ccc(CNCCN5CCOCC5)o4)ccc23)c(Cl)c1	99% (active)	34%	-1	100% (active)	inactive	inactive	inactive	inactive
C[C@@H](Oc1cc(-n2cnc3ccc(NC(=O)CCN4CCCCC4)cc32)sc1C(N)=O)c1ccccc1Cl	60% (active)	36%	3	101% (active)	inactive	inactive	inactive	inactive
Cc1[nH]c(C)c(-c2ccc(-c3ccc(C(F)(F)F)cc3C(F)(F)F)nc2)c(=O)c1Br	97% (active)	30%	5	97% (active)	inactive	inactive	inactive	inactive
O=C(Nc1ccc(N2CCCCC2)c(Cl)c1)c1ccco1	95% (active)	-1%	-6	96% (active)	inactive	inactive	inactive	inactive
CCCCN(CCCC)CCCCCCNc1c2ccccc2nc2ccccc12	87% (active)	49%	7	95% (active)	inactive	inactive	inactive	inactive
COc1ccc2c(NN=Cc3ccccc3[N+](=O)[O-])cc(C)nc2c1	100% (active)	14%	-4	101% (active)	inactive	inactive	inactive	inactive
O=S(=O)(NC1CCCCN(Cc2ccccc2O)C1)c1ccc(C(F)(F)F)cc1 (stereo not drawn)	39%	1%	7	84% (active)	inactive	inactive	inactive	inactive
COC(=O)c1cccc(CNCc2ccc(-c3ccc(-c4nc5ccc(F)cc5[nH]4)s3)cc2)c1	82% (active)	4%	7	101% (active)	inactive	inactive	inactive	inactive
Cc1cc(C(F)(F)F)n2nc(C3CCN(Cc4cc(C)c(O)c(C)c4)C3)cc2n1 (stereo not drawn)	99% (active)	34%	0	98% (active)	inactive	inactive	inactive	inactive
